PubChem BioAssay (NCI)
The panel holds about 83,000 compounds, 20% with a hit somewhere; the sample as a whole holds those more often.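 Values shown are percent growth following 48 h exposure of cells in 96-well plates to a single concentration of compound; below 10 was considered active.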 Unmarked numbers belong to inactive results. Calls of active or inactive are those of the source.

How the values were obtained:
Assay in all cases: NCI-60 one-dose screen, 48 h (100 = growth as untreated, 0 = no growth, -100 = all killed)
Details in all cases: 10 µM unless noted
DU-145 prostate = tested on: DU-145 prostate
K-562 leukemia = tested on: K-562 leukemia
MALME-3M melanoma = tested on: MALME-3M melanoma
MDA-MB-231 breast = tested on: MDA-MB-231 breast
RXF 393 renal = tested on: RXF 393 renal
SF-268 CNS = tested on: SF-268 CNS
SF-295 CNS = tested on: SF-295 CNS
SF-539 CNS = tested on: SF-539 CNS
UACC-257 melanoma = tested on: UACC-257 melanoma
M14 melanoma = tested on: M14 melanoma
HCT-15 colon = tested on: HCT-15 colon
HT29 colon = tested on: HT29 colon
SNB-75 CNS = tested on: SNB-75 CNS
SNB-19 CNS = tested on: SNB-19 CNS
U251 CNS = tested on: U251 CNS
PC-3 prostate = tested on: PC-3 prostate
SK-MEL-5 melanoma = tested on: SK-MEL-5 melanoma
UACC-62 melanoma = tested on: UACC-62 melanoma
LOX IMVI melanoma = tested on: LOX IMVI melanoma
SK-MEL-28 melanoma = tested on: SK-MEL-28 melanoma

| Compound | growth (DU-145 prostate) | growth (K-562 leukemia) | growth (MALME-3M melanoma) | growth (MDA-MB-231 breast) | growth (RXF 393 renal) | growth (SF-268 CNS) | growth (SF-295 CNS) | growth (SF-539 CNS) | growth (UACC-257 melanoma) | growth (M14 melanoma) | growth (HCT-15 colon) | growth (HT29 colon) | growth (SNB-75 CNS) | growth (SNB-19 CNS) | growth (U251 CNS) | growth (PC-3 prostate) | growth (SK-MEL-5 melanoma) | growth (UACC-62 melanoma) | growth (LOX IMVI melanoma) | growth (SK-MEL-28 melanoma) |
| --- | --- | --- | --- | --- | --- | --- | --- | --- | --- | --- | --- | --- | --- | --- | --- | --- | --- | --- | --- | --- |
| O=C1/C(=C/c2cccc(OCc3ccccc3)c2)Oc2cc(OCCN3CCCCC3)ccc21 | 88.1% | -37.8% (active) | 58.3% | 71% | 68.6% | 81% | 95.5% | 68.1% | 94.5% | 88.6% | -37% (active) | 21% | 76% | 83.9% | 61.1% | 47.1% | 78.6% | 77.8% | 32.1% | 76.6% |
| C[C@@H](NC(=O)[C@@H](CC(=O)N1CCC(N2CCCCC2)CC1)N1C(=O)[C@@H](N2C(=O)OC[C@@H]2c2ccccc2)[C@H]1/C=C/c1cccc(Cl)c1)c1ccccc1 | 88.1% | -8.32% (active) | -33.7% (active) | 33.2% | 60.5% | 67.9% | 82% | 75.7% | 57.2% | -46.6% (active) | 32.8% | 1.92% (active) | 70.8% | 82.2% | 55.2% | 56.1% | -89% (active) | 89.5% | -43.2% (active) | -29.4% (active) |
| O=C1COCCN1c1ccc(NCc2cn(Cc3ccccc3)c3ccccc23)cc1 | 102% | 57.3% | 95.9% | 86.7% | 46.8% | 91.9% | 61.7% | 91.8% | 75.4% | 90.2% | 90.7% | 109% | 81.7% | 93.2% | 86.8% | 89% | 91.5% | 21.6% | 92% | 102% |
| COCc1nc2ccccc2[nH]1 | 113% | 99% | 98.7% | 100% | 117% | 108% | 95.1% | 92.8% | 104% | 100% | 97.7% | 104% | 95.8% | 101% | 98.3% | 104% | 99.5% | 99.1% | 99.3% | 98.8% |
| CN(C)c1ccc(-c2ccc(-c3ccc(C(=N)N)cc3)s2)cc1 | -88.4% (active) | -4.45% (active) | 88.1% | -29.6% (active) | 54.3% | 82.9% | 102% | 89.9% | 104% | 99.8% | -74.6% (active) | -65.6% (active) | 97.6% | -70.2% (active) | -86.8% (active) | -91.6% (active) | 74.3% | 37.1% | 12.7% | 94.1% |
| COC(=O)[C@]12CCC(C)(C)C[C@H]1C1=CC[C@@H]3[C@@]4(C)C/C(=C/c5cccnc5)C(=O)C(C)(C)[C@@H]4CC[C@@]3(C)[C@]1(C)CC2 | 7.21% [100 µM] (active) | 5.39% [100 µM] (active) | -79.7% [100 µM] (active) | -55.7% [100 µM] (active) | -76.5% [100 µM] (active) | -5.3% [100 µM] (active) | -29.8% [100 µM] (active) | -76.6% [100 µM] (active) | -29.2% [100 µM] (active) | -49.8% [100 µM] (active) | 0.973% [100 µM] (active) | -15.9% [100 µM] (active) | -59.8% [100 µM] (active) | -23.1% [100 µM] (active) | -38.2% [100 µM] (active) | -16.3% [100 µM] (active) | -93.9% [100 µM] (active) | -59.4% [100 µM] (active) | -89.5% [100 µM] (active) | -69.5% [100 µM] (active) |
| Cn1cc(-c2noc(-c3cn(C)c4ncc(F)cc34)n2)c2cc(Br)ccc21 | 84.6% | 86.6% | 57.5% | 60.8% | 90.9% | 76.1% | 84.6% | 71.3% | 98.7% | 85.7% | 76% | 47.3% | 61.2% | 75.9% | 29.4% | 75.3% | 83.9% | 76.1% | 70.7% | 83.7% |
| CCc1ccc(-c2ccc(COc3ccc(CC4SC(=O)NC4=O)cc3)cc2)cc1 (stereo not given) | 88.8% | 34.8% | 67.3% | 77.3% | 102% | 76.7% | 75.8% | 77% | 86.3% | 79.6% | 56.4% | 103% | 76.2% | 87.1% | 72.8% | 65.6% | 39.8% | 60.2% | 63.3% | 85% |
| CCOC(=O)C(C(C)=O)c1nc2sc3cc(Cl)c(Cl)cc3n2c(=O)c1C#N (stereo not given) | 109% | 92% | 95.5% | 87.2% | 179% | 103% | 103% | 86.2% | 118% | 104% | 109% | 107% | 73% | 93% | 111% | 83.9% | 74.3% | 85.8% | 98.1% | 125% |
| Cc1ccc(NCCN2CCCCC2)c2c(=O)c3ccccc3sc12 | 36.7% | 16.2% | 22.1% | 28.3% | -29.5% (active) | 45.7% | 39% | 32.3% | -43% (active) | -30% (active) | 13.9% | 20.5% | 38.7% | 36% | 21.1% | 38.2% | -92.2% (active) | -2.99% (active) | -50.1% (active) | 11% |
| ClC1=C(Cl)C(Cl)=C(Cl)C1=Cc1ccccc1 | -76.4% (active) | 1.01% (active) | -53.7% (active) | -21% (active) | -91.4% (active) | -44.9% (active) | -30.1% (active) | -43.6% (active) | -66.7% (active) | -93.1% (active) | -55.1% (active) | -30.1% (active) | -77% (active) | -16.8% (active) | -50.3% (active) | -10.3% (active) | -95.8% (active) | -77% (active) | -91.5% (active) | -87.5% (active) |
| O=c1[nH]c(CN2CCN(c3cccc(Cl)c3)CC2)nc2cc(Cl)ccc12 | 101% | 97.9% | 108% | 104% | 90.3% | 99.3% | 100% | 94.2% | 59.9% | 89.1% | 94.4% | 106% | 80.5% | 91.3% | 94.6% | 90.6% | 99.4% | 93.8% | 92.5% | 102% |
| CC1(C(=O)O)CCC(N)(C(=O)O)C1(C)C (stereo not given) | 118% | 107% | 113% | 108% | 126% | 112% | 97.3% | 108% | 121% | 110% | 106% | 103% | 90% | 105% | 105% | 88.8% | 107% | 107% | 109% | 109% |
| CC1(C)NCCC[C@]2(C)[C@H]3C=CC4=C5C[C@](C)(CO)CC[C@]5(C)CC[C@@]4(C)[C@]3(C)CC[C@@H]12 | -89.5% [100 µM] (active) | -25.4% [100 µM] (active) | -82.6% [100 µM] (active) | -94% [100 µM] (active) | -70.4% [100 µM] (active) | -69.9% [100 µM] (active) | -90.1% [100 µM] (active) | -93.3% [100 µM] (active) | -80.5% [100 µM] (active) | -82.1% [100 µM] (active) | -89.3% [100 µM] (active) | -62.1% [100 µM] (active) | -97.7% [100 µM] (active) | -90.4% [100 µM] (active) | -59.7% [100 µM] (active) | -79.1% [100 µM] (active) | -91.5% [100 µM] (active) | -94.3% [100 µM] (active) | -91.5% [100 µM] (active) | -97.3% [100 µM] (active) |
| COc1cc(C)cc2oc3oc(=O)c(-c4nc5ccccc5s4)cc3c(=O)c12 | 98.8% | 99.8% | 94% | 95.1% | 77.5% | 96.6% | 98.9% | 83.7% | 109% | 99% | 102% | 103% | 79.3% | 92.9% | 93.4% | 94.1% | 99.5% | 67.7% | 94.1% | 93.2% |
